Here are results for 25 compounds from PubChem BioAssay (EPA / NIEHS).

SMILES strings stand for the structures. Records with an inconclusive call do not appear. Active and inactive are the calls of the source. Rule for the calls: active = hit-call score of the fitted dose curve at least 0.9, where 1 is the maximum; inconclusive = response in the unintended direction; inactive = score below 0.9.

human Vitamin D Receptor (VDR), VDR (gene 7421), sequence (P11473 whole entry, looked up): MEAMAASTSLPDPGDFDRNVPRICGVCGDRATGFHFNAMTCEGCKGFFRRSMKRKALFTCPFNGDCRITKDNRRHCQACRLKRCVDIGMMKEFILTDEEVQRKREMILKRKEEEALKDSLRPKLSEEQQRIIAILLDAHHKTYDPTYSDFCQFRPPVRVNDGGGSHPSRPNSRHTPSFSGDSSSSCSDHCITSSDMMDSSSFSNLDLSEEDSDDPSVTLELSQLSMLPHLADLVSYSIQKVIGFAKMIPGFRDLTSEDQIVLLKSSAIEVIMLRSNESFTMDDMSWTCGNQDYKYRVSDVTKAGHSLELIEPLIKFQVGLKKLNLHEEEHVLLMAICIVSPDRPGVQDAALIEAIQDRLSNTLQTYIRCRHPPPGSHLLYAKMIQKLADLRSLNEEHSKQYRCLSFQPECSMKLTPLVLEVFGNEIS

In the test the target is human Vitamin D Receptor (VDR), VDR (gene 7421) (UniProt P11473). As to the kind of experiment: ATG_VDR_TRANS: Attagene TRANS-FACTORIAL HepG2 Assay for human Vitamin D Receptor (VDR) (AID 2283022). The protocol:
ATG_TRANS is a cell-based, multiplexed-readout assay that uses HepG2, a human liver cell line, with measurements taken at 24 hours after chemical dosing in a 24-well plate.ATG_VDR_TRANS is one of 30 assay component(s) measured or calculated from the ATG_TRANS assay. It is designed to make measurements of mRNA induction, a form of inducible reporter, as detected with fluorescence intensity signals by Reverse transcription polymerase chain reaction (RT-PCR) and Capillary electrophoresis technology.Data from the assay component ATG_VDR_TRANS was analyzed into 1 assay endpoint. This assay endpoint, ATG_VDR_TRANS, was analyzed in the positive analysis fitting direction relative to DMSO as the negative control and baseline of activity. Using a type of inducible reporter, measures of mRNA for gain-of-signal activity can be used to understand the reporter gene at the transcription factor-level as they relate to the gene VDR. Furthermore, this assay endpoint can be referred to as a primary readout, because this assay has produced multiple assay endpoints where this one serves a reporter gene function. To generalize the intended target to other relatable targets, this assay endpoint is annotated to the nuclear receptor intended target family, where the subfamily is non-steroidal.
Human liver HepG2 cells are transiently transfected with multiple reporter transcription units (MRTUs) in 6-well plates using FuGene 6 reagent (Roche; 3 ml FuGene/1 mg DNA). The MRTU constructs are regulated by a cis-regulating element (promoter). […] A major difference between the CIS and TRANS system is that in CIS activities of endogenous TFs are measured, whereas the TRANS assay evaluates changes in activities of exogenous, chimeric NR-Gal4 proteins. […] At the end of 24 hour incubation, total RNA was isolated using TriZol reagent (Invitrogen). The isolated RNA is then reverse-transcribed using oligo(dT) primer and Mo-MLV reverse transcriptase (Invitrogen) with DNAse I (Ambion) treatment for 30 min. The one-tenth of the produced cDNA was amplified by PCR using Taq DNA polymerase (Invitrogen) and two reporter sequence-specific primers. The PCR products were fluorescently labeled by primer extension with 6-arboxyfluorescein (6-FAM) 5'-labeled reporter sequence-specific primer (2 min at 95 C, 20 s at 68 C and 10 min at 72 C) and these products were digested with 5U of HpaI (New England Biolabs) for 2h at 37 C. The fragments were purified using Qiaquick PCR columns (Qiagen), analyzed on an ABI 3130xL genetic analyzer (Applied Biosystems) with peak positions identified by using a set of X-rhodamine (ROX)-labeled MapMarker1000 molecular weight standards (BioVentures). The raw capillary electrophoresis data was processed using Attagraph software (Attagene).
Regarding `CSC(=O)c1c(C(F)F)nc(C(F)(F)F)c(C(=O)SC)c1CC(C)C`, the result was inactive.

As for `COC(=O)N(C(=O)N1CO[C@@]2(C(=O)OC)Cc3cc(Cl)ccc3C2=N1)c1ccc(OC(F)(F)F)cc1`, the call was inactive.

For `CCOc1cc(C(C)(C)C)ccc1C1COC(c2c(F)cccc2F)=N1` (stereo not given), the compound was called inactive.

As to `CC1(C)C(C(=O)OC(C#N)c2cccc(Oc3ccccc3)c2)C1(C)C` (stereo not given), the compound was called inactive.

Regarding `COC(=O)NC(=S)Nc1ccccc1NC(=S)NC(=O)OC`, the compound was called inactive.

As to `CCOc1nc(F)cc2nc(S(=O)(=O)Nc3c(Cl)cccc3Cl)nn12`, the compound was called inactive.

`CCN(CC)c1nc(C)cc(OP(=S)(OC)OC)n1`: the compound was classed as inactive.

For `CS(=O)(=O)c1cc(C(F)(F)F)ccc1C(=O)c1cnoc1C1CC1`, the result was inactive.

Regarding `COC(=O)c1c(C(F)F)nc(C(F)(F)F)c(C2=NCCS2)c1CC(C)C`, the result was inactive.

With `COCC(C)N(C(=O)CCl)c1c(C)csc1C` (stereo not given), the result was inactive.

For the compound `Clc1nc(Cl)nc(Nc2ccccc2Cl)n1`, the outcome was inactive.

On to `Cn1c(-c2ccccc2)cc(-c2ccccc2)[n+]1C`, for which the result was inactive.

On to `CC1(C)CCC(=Cc2ccc(Cl)cc2)C1(O)Cn1cncn1` (stereo not given), for which the outcome was inactive.

Turning to `CC(C)N1C(=O)c2ccccc2NS1(=O)=O`, the compound was called inactive.

With `CNC(=O)N(C)c1nnc(C(C)(C)C)s1`, the call was inactive.

With `CCOc1nc(C(Cl)(Cl)Cl)ns1`, the compound was classed as inactive.

In the case of `CCC(C)n1c(=O)[nH]c(C)c(Br)c1=O` (stereo not given), the compound was classed as inactive.

Regarding `CCOP(=S)(OCC)Oc1nc(Cl)n(C(C)C)n1`, the compound was classed as inactive.

As to `CNC(=O)Oc1cccc2ccccc12`, the result was inactive.

For `OC(c1ccc(Cl)cc1)(c1ccc(Cl)cc1)C(Cl)(Cl)Cl`, the compound was called inactive.

Take `CC1(C)CON(Cc2ccccc2Cl)C1=O`: the compound was classed as inactive.

Turning to `COCc1cnc(C2=NC(C)(C(C)C)C(=O)N2)c(C(=O)O)c1` (stereo not given), the compound was classed as inactive.

Regarding `CC(C)Nc1nc(Cl)nc(NC(C)C)n1`, the compound was classed as inactive.

`COP(=S)(OC)Oc1ccc([N+](=O)[O-])c(C)c1`: the outcome was inactive.

In the case of `CN/C(=N\[N+](=O)[O-])NCc1cnc(Cl)s1`, the result was inactive.
